Laboratory results reported in PubChem BioAssay (NCATS).
Results filed as inconclusive are left out. A call without a number means that no potency is given here. The source made the active and inactive calls. Calls come from the whole dose curve; as a rule, active = well fitted curve in the direction sought with a large enough effect; inconclusive = small, poorly fitted or top-dose-only effect, or another doubt; inactive = no such curve, though single readings can be large; an effect the other way counts as inactive or inconclusive.

Assays:
[1] = qHTS for Inhibitors of the Aldehyde Dehydrogenase Family (ALDH1A2, ALDH1A3, ALDH2, ALDH3A1) (AID 2061307); conditions: ALDH inhibition qHTS; series mostly up to 50.3 µM; note: nearly all actives have a fitted effect of over 50% in size; for potency: test system not described further here; potency is the fitted concentration of half-maximal effect
[2] = target: Aldehyde dehydrogenase, mitochondrial (Homo sapiens) (UniProt P05091); assay: qHTS for Inhibitors of the Aldehyde Dehydrogenase Family (ALDH2) Primary screen (AID 2061308); conditions: ALDH2 enzyme inhibition qHTS, 1536-well; series mostly up to 56 µM; note: nearly all actives have a fitted effect of over 55% in size
[3] = target: Retinaldehyde dehydrogenase 3 (Homo sapiens) (UniProt P47895); assay: qHTS for Inhibitors of the Aldehyde Dehydrogenase Family (ALDH1A3) Confirmatory screens (AID 2061311); conditions: ALDH inhibition qHTS; series mostly up to 46 µM; note: nearly all actives have a fitted effect of over 60% in size; note: potency is the fitted concentration of half-maximal effect
[4] = target: Retinal dehydrogenase 2 (Homo sapiens) (UniProt O94788); assay: qHTS for Inhibitors of the Aldehyde Dehydrogenase Family (ALDH1A2) Confirmation screens (AID 2061314); conditions: ALDH1A2 enzyme inhibition qHTS confirmation; series mostly up to 45.9 µM; note: nearly all actives have a fitted effect of over 65% in size; note: potency is the fitted concentration of half-maximal effect
[5] = target: Retinaldehyde dehydrogenase 3 (Homo sapiens) (UniProt P47895); assay: qHTS for Inhibitors of the Aldehyde Dehydrogenase Family (ALDH1A3) Primary screen (AID 2061315); conditions: ALDH inhibition qHTS; series mostly up to 56 µM
[6] = target: Aldehyde dehydrogenase 1A1 (Homo sapiens) (UniProt P00352); assay: qHTS for Inhibitors of the Aldehyde Dehydrogenase Family (ALDH1A1) Confirmatory screens (AID 2061316); conditions: ALDH inhibition qHTS; series mostly up to 47.3 µM; note: nearly all actives have a fitted effect of over 65% in size; note: potency is the fitted concentration of half-maximal effect

## CCOC(=O)c1ccc2c(c1)c(C(C)=O)c(C)n2-c1ccc(OC)cc1
[1]
  Potency: inactive
[2]
  Potency: inactive
[3]
  Potency: inactive
[4]
  Potency: inactive
[5]
  Potency: inactive
[6]
  Potency: inactive

## COC(=O)c1ccc(O)c2ncc(N3CC[C@H](N)C3)cc12
[1]
  Potency: inactive
[2]
  Potency: inactive
[3]
  Potency: 12.7 µM (active)
[4]
  Potency: inactive
[5]
  Potency: inactive
[6]
  Potency: 11.3 µM (active)

## O=C(O)c1cccc(-n2cccc2/C=C2/C(=O)N(Cc3ccc(F)cc3)C(=O)N2Cc2ccc(F)cc2)c1
[1]
  Potency: 14.2 µM (active)
[2]
  Potency: inactive
[3]
  Potency: inactive
[4]
  Potency: inactive
[5]
  Potency: inactive
[6]
  Potency: inactive

## O=S(=O)(NN1CCOCC1)c1ccc(Br)cc1
[1]
  Potency: 22.5 µM (active)
[2]
  Potency: inactive
[3]
  Potency: inactive
[4]
  Potency: 11.3 µM (active)
[5]
  Potency: inactive
[6]
  Potency: 3.57 µM (active)

## CC(=O)N1CCN(c2ccc(NCc3cccs3)cc2)CC1
[1]
  Potency: 3.18 µM (active)
[2]
  Potency: inactive
[3]
  Potency: 7.98 µM (active)
[4]
  Potency: 5.65 µM (active)
[6]
  Potency: 10.1 µM (active)

## COc1cccc(C2=Nn3c(nnc3-c3ccccc3C)SC2)c1
[1]
  Potency: 2.51 µM (active)
[2]
  Potency: inactive
[3]
  Potency: 22.4 µM (active)
[4]
  Potency: 17.8 µM (active)
[5]
  Potency: inactive
[6]
  Potency: 10.1 µM (active)

## COc1cccc(C2c3c(ncn(-c4ccccc4)c3=N)Oc3ccc4ccccc4c32)c1 (stereo unspecified)
[1]
  Potency: inactive
[2]
  Potency: inactive
[3]
  Potency: 11.3 µM (active)
[4]
  Potency: 12.7 µM (active)
[5]
  Potency: inactive

## Cc1cc(C)nc(NC(=S)N2CCN(c3cc4ccccc4cn3)CC2)c1
[1]
  Potency: inactive
[2]
  Potency: inactive
[3]
  Potency: 6.34 µM (active)
[4]
  Potency: 15.9 µM (active)
[6]
  Potency: 5.04 µM (active)

## COc1ccc(C2Nc3ccccc3C(=O)N2Cc2ccccc2C)cc1COc1ccc(NC(C)=O)cc1 (stereo unspecified)
[1]
  Potency: 1.79 µM (active)
[2]
  Potency: inactive
[3]
  Potency: 17.9 µM (active)
[4]
  Potency: 17.9 µM (active)
[5]
  Potency: inactive
[6]
  Potency: 25.2 µM (active)
